Source: PubChem BioAssay
Sampled rows, rich in hits. Any-hit rate of the full collection: about 2.2%.
ATXN2 expr inh: ATXN2 expression inhibition. HEK-293 ATXN2-luciferase reporter, luminescence, 24 h. Potency, µM (highest dose often 57 µM), for inactives: at the highest dose activity change, negative = inhibition, usual class: inhibitors. 360,000 compounds, 0.72% hits; also: potency is read from the fitted curve at half-maximal effect; % is scaled to controls: 0 for no effect and ±100 for the full control effect; nearly all actives have a fitted effect of over 55% in size
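qHTS (up to 57 uM final) was run with 24 h compound exposure of reporter cells at 37 °C. Each well was multiplexed: SteadyGlo luminescence measured ATXN2-luciferase expression after a fluorogenic Gly-Phe-AFC viability readout (25 uM final).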
mIDH1 inhibitor: blocks human mutant IDH1 R132H enzyme. Potency, µM (top dose mostly 76.6 µM), for the others: top-dose activity change, negative = inhibition, usual class: inhibitors. AID 602179. 390,000 compounds, 0.093% hits. IDH1-R132H enzyme, NADPH consumption, diaphorase/resazurin fluorescence. O75874; also: potency is read from the fitted curve at half-maximal effect; % is scaled to controls: 0 for no effect and ±100 for the full control effect; nearly all actives have a fitted effect of over 65% in size
Target sequence (O75874 whole entry R132H, stated change not applied): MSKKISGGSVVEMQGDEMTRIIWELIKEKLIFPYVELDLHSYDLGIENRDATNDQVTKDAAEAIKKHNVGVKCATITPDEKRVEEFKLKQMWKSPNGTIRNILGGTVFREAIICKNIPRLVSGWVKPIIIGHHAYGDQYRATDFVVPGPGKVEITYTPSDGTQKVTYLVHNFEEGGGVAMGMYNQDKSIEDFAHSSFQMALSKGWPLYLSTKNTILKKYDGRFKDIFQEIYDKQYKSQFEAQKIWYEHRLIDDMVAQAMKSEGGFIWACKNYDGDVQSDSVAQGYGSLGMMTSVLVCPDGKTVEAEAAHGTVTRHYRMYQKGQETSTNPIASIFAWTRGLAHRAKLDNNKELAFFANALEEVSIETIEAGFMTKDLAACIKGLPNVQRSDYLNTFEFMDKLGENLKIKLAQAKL
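IDH1-R132H (0.5 ug/mL) preincubated 30 min with compound, then NADPH (0.016 mM) and alpha-KG (2 mM) added; 80 min at RT, pH 7.5. Remaining NADPH coupled via diaphorase/resazurin to fluorescence (540/590 nm); concentration-response curves normalized to no-enzyme control.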
S2 tox: viability counter-screen for ATXN expression inhibitors; S2 cells (HEK-293 line with an ATXN2-luciferase reporter) viability, CellTiter-Fluor protease fluorescence, 24 h; 400,000 compounds, 0.49% hits; Potency, µM (titrated, usually from 56.7 µM), usual class: cytotoxic; also: potency is read from the fitted curve at half-maximal effect; nearly all actives have a fitted effect of over 40% in size
HepG2 tox: HepG2 cytotoxicity, counter-screen for TGF-b inhibitors | AID 588856 | 410,000 compounds, 0.76% hits | Potency, µM (highest dose often 46.1 µM), without a hit: top-dose activity change, negative = cytotoxicity, most hits filed as cytotoxic | HepG2 CAGA-GFP viability, ATP luminescence, 18 h; also: potency is read from the fitted curve at half-maximal effect
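HepG2 CAGA-GFP cells (1000/well, DMEM with 1% FBS) received compound, then TGF-beta at 500 pg/mL final, and were incubated 18 hours at 37 degrees C. Viability was read by CellTiter-Glo luminescence. Media-only wells were set as complete cell-killing and DMSO as no toxicity.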
TGFb inhibitor: inhibitors of TGF-b signaling; 410,000 compounds, 1.2% hits; HepG2 CAGA-GFP TGF-b/SMAD3 reporter, GFP fluorescence, 18 h; TGF-beta stimulated, 500 pg/mL final; Potency, µM (titrated, usually from 46.1 µM), for inactives: at the top dose activity, negative = inhibition, most hits filed as inhibitors; also: potency is read from the fitted curve at half-maximal effect; % is scaled to controls: 0 for no effect and ±100 for the full control effect; nearly all actives have a fitted effect of over 65% in size
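Cell-based qHTS in HEPG2 carrying a CAGA-GFP Smad reporter; compounds added before 500 pg/mL final TGF-beta, 18 h incubation at 37 degrees C, GFP fluorescence quantified per cell by imaging cytometry.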
LDHA block: blocks human lactate dehydrogenase A; purified LDHA, NADH/diaphorase-resazurin fluorescence; stronger effect = lower value; P00338; 480,000 compounds, 0.15% hits; AID 1347041; activity change, % (values are at about 110 or 230 µM); in the data active = activity change below about -30%; inconclusive = mostly about -25% to -30%;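 also: plate controls were DMSO wells for no effect and wells without enzyme for full effect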
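Remaining NADH was detected by diaphorase (0.133 mg/mL) converting 37 µM resazurin to fluorescent resorufin, read at 0 and 20 minutes. The preceding 5-minute room-temperature reaction used 2 nM LDHA, 0.2 mM sodium pyruvate and 0.06 mM NADH at pH 7.4.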
Starred values were filed as active, the others as inactive; ! = a repeat was not active. Unless noted, calls follow the shape of the dose curve; as a rule, active = well fitted curve in the direction sought with a large enough effect; inconclusive = small, poorly fitted or top-dose-only effect, or another doubt; inactive = no such curve, though single readings can be large; an effect the other way counts as inactive or inconclusive.

Results for CCS(=O)(=O)c1ncc(Cl)c(C(=O)N(Cc2ccccc2)c2ccc(OC)cc2)n1 ?
mIDH1 inhibitor: -7%; HepG2 tox: 3.2µM*; TGFb inhibitor: 3.2µM*; LDHA block: -7

What do the screens show for `Cc1sc(NC(=O)CN(Cc2ccccc2)C(=O)C(C)C)c(C(N)=O)c1C`?
mIDH1 inhibitor: -3%; S2 tox: inactive; HepG2 tox: -25%; TGFb inhibitor: inconclusive; LDHA block: -1

How did Cc1cc(C2C(=O)c3ccccc3C2=O)c(C)c(C)c1C do in these assays?
ATXN2 expr inh: 4%; mIDH1 inhibitor: 0%; S2 tox: inactive; HepG2 tox: -10%; TGFb inhibitor: -12%; LDHA block: -3

Results for CC1(C)Cc2ccccc2C(C2=C(O)CCCC2=O)=N1 ?
LDHA block: 4

Results for Cc1cc(C)cc(-n2ncc3c2CCCC3NC(=O)CN2CCCC2=O)c1 (configuration not stated) ?
ATXN2 expr inh: 14%; mIDH1 inhibitor: 0%; S2 tox: inactive; HepG2 tox: -2%; TGFb inhibitor: -7%; LDHA block: -1

Results for Cc1c(Cl)cccc1NC(=S)N=Nc1c(O)n(CN2CCOCC2)c2ccccc12 ?
ATXN2 expr inh: inconclusive; mIDH1 inhibitor: 5%; S2 tox: inconclusive; HepG2 tox: -27%; TGFb inhibitor: 5µM*; LDHA block: -5

Results for O=C1CC(c2ccccc2)CC(O)=C1C=NCc1ccccc1 (configuration not stated) ?
ATXN2 expr inh: -1%; mIDH1 inhibitor: -9%; S2 tox: inactive; HepG2 tox: 3%; TGFb inhibitor: -10%; LDHA block: -5

How did C[C@@H]1CCCCO[C@@H](CN(C)C(=O)C2CCCCC2)[C@@H](C)CN([C@H](C)CO)C(=O)c2cc(NC(=O)NC3CCCCC3)ccc2O1 do in these assays?
ATXN2 expr inh: inconclusive; mIDH1 inhibitor: inconclusive; S2 tox: inconclusive; HepG2 tox: -45%; TGFb inhibitor: -8%; LDHA block: -5

Results for C=C(C)c1cccc(C(C)(C)NC(=O)Nc2cc(C)ccn2)c1 ?
ATXN2 expr inh: -1%; mIDH1 inhibitor: 3%; S2 tox: inconclusive; HepG2 tox: -17%; TGFb inhibitor: 11µM*; LDHA block: -3

How did Cc1ccccc1/C=N/Nc1ccnc2cc(Cl)ccc12 do in these assays?
ATXN2 expr inh: 22µM*; mIDH1 inhibitor: -2%; HepG2 tox: -103%; TGFb inhibitor: 10µM*; LDHA block: -10

What do the screens show for `COc1ccc(-n2nc3cc(C)c(NC(C)=O)cc3n2)cc1`?
ATXN2 expr inh: 8.9µM*; mIDH1 inhibitor: -13%; S2 tox: inactive; HepG2 tox: 1%; TGFb inhibitor: 9%; LDHA block: -4

What do the screens show for `CCOc1ccc(CNC(=O)Cn2c(=O)c3cccn3c3ccc(F)cc32)cc1`?
mIDH1 inhibitor: 14%; HepG2 tox: 1%; TGFb inhibitor: 4%; LDHA block: -4

What do the screens show for `COc1ccc(CNC(=S)Nc2ccccc2Cl)cc1`?
ATXN2 expr inh: 9%; mIDH1 inhibitor: 0%; S2 tox: inactive; HepG2 tox: -21%; TGFb inhibitor: -18%; LDHA block: -10

Results for Cn1cnc2c1c(=O)[nH]c(=O)n2C ?
ATXN2 expr inh: 31µM*!; S2 tox: inactive

How did O=C(Nc1ccc(N2CCN(C(=O)c3cccs3)CC2)c(Cl)c1)c1cccnc1 do in these assays?
ATXN2 expr inh: 22µM*; mIDH1 inhibitor: 0%; S2 tox: inactive; HepG2 tox: -21%; TGFb inhibitor: -9%; LDHA block: 1

What do the screens show for `O=C1CC(c2ccc(O)cc2)Oc2cc(O)cc(O)c21` (configuration not stated)?
ATXN2 expr inh: 23%; mIDH1 inhibitor: -2%; S2 tox: inactive; HepG2 tox: 0%; TGFb inhibitor: 12%; LDHA block: -6
